JMJD2E inh – inhibitors of human JMJD2E histone demethylase. JMJD2E catalytic domain, FDH-coupled NADH fluorescence (FDH is formaldehyde dehydrogenase). B2RXH2. AID 2147. 230,000 tested, 1.6% active. Potency, µM (titrated, usually from 57.1 µM), for the others: top-dose activity change, negative = inhibition, most hits filed as inhibitors; active = well fitted inhibition curve with a large enough effect, not every such curve was filed as active; inconclusive = small, poorly fitted or top-dose-only effect, or another doubt; inactive = no such curve, though single readings can be large or run the other way;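 also: 0% = wells with enzyme and -100% = buffer wells without enzyme; nearly all actives have a fitted effect of over 50% in size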
GCN5L2 inh – inhibitors of human GCN5L2 histone acetyltransferase | 390,000 tested, 0.21% active | Potency, µM (doses to about 58.9 µM), for inactives: top-dose activity change, negative = inhibition, hits mostly inhibitors | Q92830 | GCN5L2 HAT assay, ThioGlo1 CoA-SH fluorescence; also: % is scaled to controls: 0 for no effect and ±100 for the full control effect
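ThioGlo1-coupled HAT assay: 20nM GCN5L2, 70uM acetyl-CoA, 75uM H3(1-25) peptide, pH 7.5. Fluorescence read at 340/540nm at start and after 20 min at room temperature.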
IMPase Li cell – IMPase inhibition in cells with lithium potentiation | CHO-M1 cells, IP1 TR-FRET (IP-One), carbachol + lithium | Potency, µM (top dose mostly 59.4 µM), for inactives: at the highest dose activity, negative = IMPase inhibition, usual class: inhibitors | 210,000 tested, 0.35% active | AID 1457;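 also: IP1 builds up when IMPase is blocked and the TR-FRET signal falls; plate controls were basal vehicle for no effect and high inhibitor control for full effect; nearly all actives have a fitted effect of over 50% in size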
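Readout is a homogeneous TR-FRET IP1 immunoassay (Ex 320, Em 665 and 620), where raised cytosolic IP1 lowers signal. Cells were CHO-M1 treated 30 min at 37C with test compounds plus a little lithium; AC50 values came from Hill-equation fitting.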
Epigenetic derep – regulators of epigenetic silencing causing reporter derepression in mouse cells. murine LDR cells, GFP reporter derepression, 30 h. 280,000 tested, 0.2% active. Potency, µM (top dose mostly 53.9 µM), inactives show at the highest dose GFP activation, usual class: activators; also: % of control where 0% means no effect; nearly all actives have a fitted effect of over 60% in size
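Readout is the number of GFP-expressing murine LDR cells, counted by cytometry following washing. Cells were treated with compound for 30 h at 37 C; the stably integrated CMV-GFP locus is normally silent.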
NPSR antag – antagonists of human neuropeptide S receptor cAMP signaling | CHO-NPSR cells, cAMP TR-FRET, antagonist mode | Potency, µM (top dose mostly 38.3 µM), inactives show top-dose activity change, negative = inhibition, hits mostly inhibitors | 220,000 tested, 1% active | AID 1461; also: % is scaled to controls: 0 for no effect and ±100 for the full control effect; nearly all actives have a fitted effect of over 50% in size
Target sequence (Q6W5P4 whole entry, looked up): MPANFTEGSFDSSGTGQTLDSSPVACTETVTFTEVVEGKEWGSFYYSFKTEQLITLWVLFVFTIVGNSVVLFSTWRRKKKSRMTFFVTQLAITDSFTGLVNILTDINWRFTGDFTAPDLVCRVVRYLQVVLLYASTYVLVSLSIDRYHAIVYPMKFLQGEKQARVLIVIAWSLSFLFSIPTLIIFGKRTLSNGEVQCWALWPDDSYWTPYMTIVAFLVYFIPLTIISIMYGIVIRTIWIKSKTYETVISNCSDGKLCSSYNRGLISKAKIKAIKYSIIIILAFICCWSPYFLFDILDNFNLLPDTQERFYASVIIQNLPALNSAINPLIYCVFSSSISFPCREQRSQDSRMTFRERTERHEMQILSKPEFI
Sfp PPTase inh – inhibitors of Bacillus subtilis Sfp phosphopantetheinyl transferase | Q9F4F7 | Biochemical Sfp PPTase activity, qHTS | Potency, µM, without a hit: largest response in the series, negative = inhibition, hits mostly inhibitors | 310,000 tested, 3.5% active;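 also: the enzyme is Sfp with the accession as filed and its product quenches rhodamine fluorescence; 0% = enzyme reaction without inhibitor and -100% = no enzyme wells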
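With Hepes-Na pH 7.6 buffer containing 10 mM MgCl2, Sfp (15 nM) modified BHQ-2-YbbR (12.5 uM) using rhodamine-CoA (5 uM). Two reads 30 minutes apart at 525/598 nm yielded each well's rate.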
Starred values were filed as active, the others as inactive; [ ] = another dose, or the depositor's remark. Rows were chosen to be rich in hits. Some 3.6% of all compounds tested hit in one or more screens of this group. Unless noted, calls follow the shape of the dose curve; as a rule, active = well fitted curve in the direction sought with a large enough effect; inconclusive = small, poorly fitted or top-dose-only effect, or another doubt; inactive = no such curve, though single readings can be large; an effect the other way counts as inactive or inconclusive. Potency is read from the fitted curve at half-maximal effect.

How did COc1cccc(NC(=S)/C(=C(\[O-])c2ccc(C)c([N+](=O)[O-])c2)[n+]2ccccc2)c1 do in these assays?
JMJD2E inh: -1%; GCN5L2 inh: 3%; IMPase Li cell: 17%[38.3 µM]; Epigenetic derep: -1%; NPSR antag: -11%[46.1 µM]; Sfp PPTase inh: 56µM*

How did Cc1ccc(N2C(S)=C(C#N)C(=O)NC23CCCCC3)cc1 do in these assays?
JMJD2E inh: -3%; GCN5L2 inh: 1%; IMPase Li cell: 24%; Epigenetic derep: 3%; NPSR antag: -3%; Sfp PPTase inh: 20µM*

How did Cc1oc(-c2ccccc2Cl)nc1CN1CCCC1c1ccc(F)cc1 (centres undefined) do in these assays?
JMJD2E inh: inconclusive; GCN5L2 inh: -5%; IMPase Li cell: 15%; Epigenetic derep: 0%; NPSR antag: 56%; Sfp PPTase inh: -11%

What do the screens show for `CCOc1ccc(NC(=O)CSc2oc(-c3ccc(F)cc3)nc2S(=O)(=O)c2ccc(C)cc2)cc1`?
GCN5L2 inh: 3%; Epigenetic derep: 0%

What do the screens show for `Cc1ccc(-c2nn(-c3ccccc3)cc2/C=C2\SC(=S)N(CC(=O)O)C2=O)cc1`?
JMJD2E inh: 8%; GCN5L2 inh: inconclusive; Epigenetic derep: -5%; NPSR antag: 13µM*; Sfp PPTase inh: 50µM*

How did c1ccc(-c2ccccc2OCCOCCN2CCc3ccccc3C2)cc1 do in these assays?
JMJD2E inh: -15%; GCN5L2 inh: -4%; IMPase Li cell: 19%; Epigenetic derep: -1%[10.1 µM]; NPSR antag: -55%; Sfp PPTase inh: -20%

What do the screens show for `O=c1c2c3c(sc2n2c(=S)[nH]nc2n1-c1ccccc1)CCC3`?
JMJD2E inh: 0%; GCN5L2 inh: inconclusive; Epigenetic derep: 0%; NPSR antag: -28%; Sfp PPTase inh: -20%

What do the screens show for `O=C(NCCN1CCOCC1)C1(C(F)(F)F)C/C(=C/CCO)CCCO1` (centres undefined)?
Sfp PPTase inh: 6%

What do the screens show for `Oc1cccc2ccc(/C=C/c3c(F)cccc3Cl)nc12`?
JMJD2E inh: 28µM*; GCN5L2 inh: -7%; IMPase Li cell: 11%; Epigenetic derep: inconclusive; NPSR antag: -21%; Sfp PPTase inh: 5%

What do the screens show for `CC[C@H](C)[C@H](NC(=O)[C@H](CC(C)C)NC(=O)[C@@H](N)CO)C(=O)NCC(=O)N[C@@H](CCCCN)C(=O)N[C@H](C(=O)O)C(C)C`?
GCN5L2 inh: 13%; Sfp PPTase inh: -7%

Results for CCCCCCCCCCCCCCCCOC[C@H](COP(=O)([O-])OCC[N+](C)(C)C)OC(=O)CCCCCCCC(=O)O ?
GCN5L2 inh: 16µM*; Sfp PPTase inh: -19%

What do the screens show for `O=C(Nc1nc(-c2ccccc2)c(-c2ccccc2)s1)c1ccc(S(=O)(=O)N2CCCC2)cc1`?
JMJD2E inh: -1%; GCN5L2 inh: -4%; IMPase Li cell: 7%; Epigenetic derep: 0%; NPSR antag: 2%[46.1 µM]; Sfp PPTase inh: 13%

How did CCc1ccc(-n2nc(CO)c(C(=O)NCc3ccccc3Cl)n2)cc1 do in these assays?
GCN5L2 inh: -8%; Epigenetic derep: 2%

Results for COc1ccc(OC)c(NC(=O)CSc2ccc(-c3ccco3)nn2)c1 ?
GCN5L2 inh: -9%; Sfp PPTase inh: 14µM*

What do the screens show for `O=C(Nc1ccc(F)cc1F)c1cc(-c2ccco2)nc2ccccc12`?
GCN5L2 inh: -11%; Sfp PPTase inh: 32µM*

How did O=C(O)/C=C\C(=O)Nc1ccc2c(c1)-c1ccccc1C2 do in these assays?
IMPase Li cell: -14%

Screening data from PubChem BioAssay.
